Compound activity deposited in PubChem BioAssay by several laboratories.
FAS TE block = inhibitors of human fatty acid synthase thioesterase domain | P49327 | recombinant FAS-TE, OMFH fluorogenic substrate, fluorescence endpoint | inhibition, % at 15 µM | 0.67% of 360,000 active;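 active = compounds whose normalised, plate-corrected inhibition of enzyme fluorescence in the single-dose primary screen is 50% or more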;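 note: 0% = DMSO with enzyme and 100% = substrate without enzyme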
NR3A LBD binder = modulates the human NR3A ligand-binding domain; NR3A LBD differential scanning fluorimetry, Tm shift; 0% = protein alone, 100% = glycine-bound protein; Tm shift relative to glycine control, % at 25 µM; 2.5% of 340,000 active; AID 1259313;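 active = melting temperature shift of at least 10% of the positive control shift, at one fixed dose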
rCAG binder = r(CAG) repeat RNA binding | AID 651821 | 1.3% of 370,000 active | inhibition, % at 3 µM | TO-PRO-1 dye displacement fluorescence;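 active = inhibition above the plate cutoff, the mean of all test compounds on that plate plus 3 SD, cut at about 35% in these data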;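 note: 0% = DMSO alone and 100% = 100 µM mitoxantrone as full dye displacement; higher means more dye released from RNA so lower well fluorescence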
NadD inh = blocks S. aureus nicotinate mononucleotide adenylyltransferase; purified NadD enzyme, colorimetric absorbance read-out; inhibition, % at 20 µM; 0.78% of 360,000 active; in the data active = inhibition above about 26%
NadD conf = confirmation of Staphylococcus aureus NadD inhibitors; shares compounds with NadD inh; purified S. aureus NadD, colorimetric enzyme assay; inhibition, % at 20 µM; 13% of 2,000 active; in the data active = inhibition mostly above about 42%, no sharp cut-off; inactive = mostly below about 42%
* = called active by the depositor. Most compounds without a hit are left out; they make up all but 4.3% or so of the library.

What do the screens show for `O=C(Nc1ccccc1)c1cc([N+](=O)[O-])ccc1N1CCCCC1`?
FAS TE block: 47; NR3A LBD binder: -6; rCAG binder: 3; NadD inh: 4

How did Cc1cccc(OCCCN2CCC(C(O)(c3ccccc3)c3ccccc3)CC2)c1 do in these assays?
rCAG binder: 0

How did O=C1NC(=Nc2ccc(Cl)cc2)/C(=C/c2ccco2)S1 do in these assays?
FAS TE block: 2; NR3A LBD binder: 0; rCAG binder: 13; NadD inh: 37*; NadD conf: -1

Results for O=C(O)c1cccc(NS(=O)(=O)c2ccc(Cl)c(C(=O)O)c2)c1 ?
FAS TE block: -9; NR3A LBD binder: -1; rCAG binder: 1; NadD inh: -4

How did Cc1ccc(-n2nc3c(c2NC(=O)/C=C\c2ccc4c(c2)OCO4)CSC3)cc1 do in these assays?
FAS TE block: 6; NR3A LBD binder: -2; rCAG binder: 24; NadD inh: 41*; NadD conf: 62*

What do the screens show for `COc1cc(OC)c(N(C)S(=O)(=O)c2cccc(C(=O)Nc3nnc(C4CC4)s3)c2)cc1Cl`?
FAS TE block: 7; NR3A LBD binder: 2; rCAG binder: 10; NadD inh: 32*; NadD conf: 6

Results for Cc1ccccc1[C@H](NC1c2ccccc2C=Cc2ccccc21)P(=O)(c1ccccc1)c1ccccc1 ?
FAS TE block: 32; rCAG binder: 11; NadD inh: 31*; NadD conf: 38

How did O=C(Nc1ccc2oc(=O)ccc2c1)c1cc2ccccc2o1 do in these assays?
FAS TE block: 0; NR3A LBD binder: 9; rCAG binder: 32; NadD inh: -6

Results for CCCC(C)C(=O)Nc1nc(C)c(-c2csc(Nc3cc(Cl)ccc3C)n2)s1 (configuration not stated) ?
FAS TE block: 7; NR3A LBD binder: -4; rCAG binder: 29; NadD inh: 28*; NadD conf: 13

How did COC(=O)CSc1nnc(-c2cccs2)o1 do in these assays?
rCAG binder: -1

Results for O=C(N[C@@H]1C/C=C\C[C@H](CC(=O)N(CCO)Cc2ccccc2)C(=O)N[C@@H](Cc2c[nH]c3ccccc23)COC1=O)OCC1c2ccccc2-c2ccccc21 ?
FAS TE block: 3; NR3A LBD binder: -4; rCAG binder: 15; NadD inh: 34*; NadD conf: 23

How did Cn1c(=O)c(C(=O)CN2CCc3ccccc32)c(N)n(Cc2ccccc2)c1=O do in these assays?
FAS TE block: 6; NR3A LBD binder: 4; rCAG binder: 8; NadD inh: 62*; NadD conf: 15

How did Cc1cc(Cl)ccc1OCC(=O)Nn1c(C)ccc1C do in these assays?
FAS TE block: 4; NR3A LBD binder: 4; rCAG binder: 6; NadD inh: 41*; NadD conf: 4

Results for CCCCCCCCN1C(=O)[C@@H](CC(=O)NCc2cccc3ccccc23)C[C@@]2(C(=O)OC)C1=C[C@H](C(C)(C)C)O[C@@H]2C ?
rCAG binder: 0

Results for Nc1cc2c(cc1Cl)-c1ccccc1C2 ?
FAS TE block: 12; NR3A LBD binder: 3; rCAG binder: 5; NadD inh: 5

What do the screens show for `Nc1cc(N)cc(Cc2ccccc2)c1`?
FAS TE block: 6; rCAG binder: 14; NadD inh: 33*; NadD conf: 46

How did C/C=C\C=C/C(=O)Nc1cccc(C2=NOC3(C2)C[C@@H](C(N)=O)N(C(=O)COc2ccc(Cl)cc2)C3)c1 (some centres not stated) do in these assays?
FAS TE block: 2; NR3A LBD binder: -3; rCAG binder: 13; NadD inh: 38*; NadD conf: 62*

What do the screens show for `CCCOc1ccc(C(=O)NNC(=S)NC(=O)c2cc(-c3ccccc3)nc3ccccc23)cc1`?
FAS TE block: 13; NR3A LBD binder: 18*; rCAG binder: 3; NadD inh: 62*; NadD conf: 13

How did C#CCOCCOCCOCCNc1nc(N2CCN(C(=O)CCCCCCCCCCNC(=O)[C@@H](CCC(=O)O)n3cc(CCCCCN)nn3)CC2)nc(N2CCN(C(=O)CCCCCCCCCCNC(=O)[C@H](CO)n3cc(CCCSC)nn3)CC2)n1 do in these assays?
FAS TE block: -12; NR3A LBD binder: -6; NadD inh: 48*; NadD conf: -7

What do the screens show for `Cc1ccc(C)c(NC(=O)C(OC(=O)c2ccc(NC(=O)CC#N)cc2)c2ccccc2)c1` (configuration not stated)?
FAS TE block: 4; NR3A LBD binder: 6; rCAG binder: 17; NadD inh: 37*; NadD conf: 53*

Results for Cc1ccc(S(=O)(=O)NCCCc2ccc3c(c2)[C@]2(CCC[C@@H](OCc4ccccc4)[C@@H]2NC(=O)CCc2ccccc2)C(=O)N3Cc2ccccc2)cc1 ?
rCAG binder: 11

What do the screens show for `Cc1cc(C(=O)Nc2ccccc2C(=O)O)ccc1NC(=O)COc1ccccc1Cl`?
FAS TE block: 16; NR3A LBD binder: -4; rCAG binder: 12; NadD inh: 14

What do the screens show for `Nc1cc(=O)[nH]c(SCC(=O)N2N=C(c3ccc4ccccc4c3)CC2c2ccccc2)n1` (configuration not stated)?
FAS TE block: -6; NR3A LBD binder: -4; rCAG binder: 13; NadD inh: 40*; NadD conf: 39

What do the screens show for `C[C@H]1CCCN1c1ccc2c(c1)O[C@@H]1CCN(C1)S2(=O)=O`?
rCAG binder: 2

How did C=C(C)CSc1nnc(-c2cc(-c3ccccc3)n[nH]2)n1N do in these assays?
rCAG binder: 0

Results for Cn1cc(C(=O)c2ccc(Cl)cc2Cl)cc1C(=O)N/N=C(\N)COc1ccc(Cl)cc1 ?
FAS TE block: 24; NR3A LBD binder: -1; rCAG binder: 7; NadD inh: 32*; NadD conf: 35

What do the screens show for `O=C(NC1CCCC1)C1(C(=O)C2CC2)CC(c2ccccn2)=NO1` (configuration not stated)?
rCAG binder: 0

What do the screens show for `Cc1nc(NC(=O)c2ccco2)sc1-c1csc(Nc2ccc(Cl)cc2Cl)n1`?
FAS TE block: 17; NR3A LBD binder: 4; rCAG binder: 48*; NadD inh: 53*; NadD conf: 28

Results for Cc1ccc(S(=O)(=O)Nc2ccc(Nc3nccn4c(-c5ccc6ccccc6c5)cnc34)cc2)cc1 ?
FAS TE block: 15; rCAG binder: 19; NadD inh: 41*; NadD conf: 53*

Results for Cc1cccc(C)c1Nc1nnc(SC/C(O)=C(\C#N)c2nc3ccccc3[nH]2)s1 ?
FAS TE block: -2; NR3A LBD binder: -2; rCAG binder: 25; NadD inh: 32*; NadD conf: 69*
